Reference: the supplement of paper PMC3334620
Over roughly 33,000 sequences, “E-score (-0.5 to 0.5)” has its median near -0.053; the highest 2% begin near 0.37. The sample as a whole holds a higher share of the highest values than the screen did.

These sequences were tested against Hap1 (UniProt P0CE41) (assay: PBM E-score (8-mer binding enrichment) (E-score (-0.5 to 0.5)); higher = stronger / more preferred TF binding). Details: protein concentration: 200 nM; construct: GST-DNA-binding domain.
In short: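 Each ungapped eight-base word and its reverse complement, pooled, received an E-score from the Universal PBM Analysis Suite. Underlying scans, normalised with masliner, recorded fluorescent anti-GST bound to GST-tagged yeast transcription factors. These were applied at about 100-200 nM to universal all-10-mer Agilent arrays double-stranded by primer extension.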

Chain of UniProt P0CE41 (P0CE41 whole entry, the tested form may be a part): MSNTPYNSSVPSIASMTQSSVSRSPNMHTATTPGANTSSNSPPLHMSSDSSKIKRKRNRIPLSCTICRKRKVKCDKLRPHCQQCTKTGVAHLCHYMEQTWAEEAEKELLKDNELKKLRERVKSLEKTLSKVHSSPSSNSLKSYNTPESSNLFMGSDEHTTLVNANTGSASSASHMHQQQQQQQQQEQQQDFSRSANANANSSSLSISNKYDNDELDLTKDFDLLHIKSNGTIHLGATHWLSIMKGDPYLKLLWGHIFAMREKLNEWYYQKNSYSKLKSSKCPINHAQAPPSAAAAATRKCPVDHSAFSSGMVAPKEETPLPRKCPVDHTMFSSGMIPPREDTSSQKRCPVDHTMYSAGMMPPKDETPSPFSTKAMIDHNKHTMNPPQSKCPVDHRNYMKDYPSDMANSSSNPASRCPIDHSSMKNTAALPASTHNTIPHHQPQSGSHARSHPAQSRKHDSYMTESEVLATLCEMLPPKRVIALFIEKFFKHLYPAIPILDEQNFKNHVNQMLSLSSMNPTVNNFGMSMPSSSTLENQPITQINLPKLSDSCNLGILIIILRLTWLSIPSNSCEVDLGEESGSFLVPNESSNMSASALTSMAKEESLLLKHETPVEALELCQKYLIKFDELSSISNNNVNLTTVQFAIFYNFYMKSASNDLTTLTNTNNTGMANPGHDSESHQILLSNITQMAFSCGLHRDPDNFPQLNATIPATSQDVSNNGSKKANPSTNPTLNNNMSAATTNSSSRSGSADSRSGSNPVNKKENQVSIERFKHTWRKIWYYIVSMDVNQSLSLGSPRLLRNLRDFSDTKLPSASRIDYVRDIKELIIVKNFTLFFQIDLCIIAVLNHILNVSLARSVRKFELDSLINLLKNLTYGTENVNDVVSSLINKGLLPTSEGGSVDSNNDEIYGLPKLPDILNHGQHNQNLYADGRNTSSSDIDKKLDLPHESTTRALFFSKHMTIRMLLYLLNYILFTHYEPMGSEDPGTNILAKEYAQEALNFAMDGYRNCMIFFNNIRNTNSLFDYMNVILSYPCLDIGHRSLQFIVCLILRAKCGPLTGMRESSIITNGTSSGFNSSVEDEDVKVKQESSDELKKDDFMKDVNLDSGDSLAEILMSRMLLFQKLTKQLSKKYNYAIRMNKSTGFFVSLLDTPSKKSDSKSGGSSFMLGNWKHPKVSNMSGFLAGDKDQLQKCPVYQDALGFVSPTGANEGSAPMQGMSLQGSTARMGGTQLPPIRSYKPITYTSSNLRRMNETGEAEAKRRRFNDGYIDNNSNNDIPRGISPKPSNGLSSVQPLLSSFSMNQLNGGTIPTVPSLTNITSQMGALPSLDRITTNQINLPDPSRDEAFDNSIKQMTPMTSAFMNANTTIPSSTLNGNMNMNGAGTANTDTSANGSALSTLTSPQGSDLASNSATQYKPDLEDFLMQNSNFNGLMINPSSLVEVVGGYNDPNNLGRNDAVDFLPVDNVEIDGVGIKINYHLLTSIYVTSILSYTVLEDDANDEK

Sequence | PBM E-score
AGCGGCGG | 0.291
ACCGGCCC | 0.329
AGGAGAAG | -0.149
AATAGCAT | -0.0964
GCGGGCCC | 0.216
ACACGCAG | -0.093
GCGGACGA | 0.366
GCGATATA | 0.24
GCGAAAGC | 0.0298
GGCCGGTA | 0.344
CCGAAACA | 0.288
CCGAGAAA | 0.4
ACATCCTG | -0.0661
CCAAGCTA | -0.112
AGGACGTA | 0.00968
ACGGGAAA | 0.174
ACCCCGGG | 0.357
ACGATACA | -0.216
GGAGTTAC | 0.393
ATCCGAGG | 0.39
CGTCCGGA | 0.443
TCCAAGGA | 0.0272
ACTCCCGA | 0.2
GCGGACCC | 0.266
CAATCGGG | 0.205

Sequence | PBM E-score
ACGGCGAA | 0.0956
GCCGGGCC | 0.221
GGTTTTAA | 0.334
CAAGTCCA | -0.222
CGGTTTTA | 0.433
GTACTGTA | -0.119
ACAGGAAT | -0.135
AGCGGGAA | 0.207
AAGACCGT | 0.0453
GGCGGTAC | 0.0136
CGACCGAA | 0.378
AACGCCGT | 0.273
ACCGGCCT | 0.181
AAAGGCAT | -0.125
CGTCCGAC | 0.302
CCGAAATC | 0.401
ATTTTCGA | -0.0541
CACCACCC | 0.106
CGGACATA | 0.489
GGATCGGA | 0.384
CAGCGGAA | 0.139
GCCAGACC | 0.0912
CTTTCCGA | 0.316
ATTTTGAC | -0.0308
TACGGTAA | 0.0382

Sequence | PBM E-score
ATAGCCAG | -0.293
TCAAAAGA | -0.152
ATATCGTC | 0.0615
GTTCCCGA | 0.257
ATCGGATC | 0.339
GGCCCGCA | 0.157
GTGTCCGA | 0.339
AGGCGCCG | 0.0638
ATCCGTTC | 0.233
ACATCCGA | 0.382
CGGTTATA | 0.371
GTACCGCA | 0.236
CCCCCCCC | -0.27
CTCGGAAA | 0.346
AGGAGATC | -0.098
AGCGATAC | 0.065
AGTTCGGA | 0.366
TAGTCCGA | 0.42
CGACCGAG | 0.371
AGGAGGTA | -0.044
AAATCCGC | 0.387
CTATCTCC | 0.358
ATCGGACA | 0.394
ATCAGTGC | -0.212
AGATCACG | -0.113

Sequence | PBM E-score
AGCGATAA | 0.284
ACGGACCA | 0.344
CCGATGCA | 0.242
ACGCCCCG | 0.193
CCAAGGAA | -0.0481
ACCTCTCG | -0.0768
GGGGTTAA | 0.386
AGGAGTTA | 0.292
CGCGATAC | 0.17
TATCGGAA | 0.409
GGCCGTTA | 0.333
GCCGATCA | 0.263
ATTTTCGG | 0.396
AGGTCCGA | 0.404
CTCCCCGA | 0.247
ACCGGACT | 0.408
CCCGGTAC | 0.296
ACCGGTAT | 0.424
AGGTTGTA | -0.112
CAAGCTCC | 0.00322
AGTTTCCA | -0.133
CAACTCCA | -0.0501
CGTTCGGA | 0.412
AATCCCAT | -0.107
CGATAAAA | 0.382

Sequence | PBM E-score
AAAACAAA | 0.043
CATCCCCG | 0.356
AGAGGAAT | -0.205
GTTCCGAA | 0.331
ACTCCTGG | -0.171
ATGTCCGC | 0.374
ATGGCAGA | 0.089
GGAAGACC | 0.0832
GCTCCGCA | 0.164
ATGCGCTA | -0.0961
ACCCGCTA | 0.209
ATCTAAAT | 0.149
CAATCTGA | -0.151
AGTCCGGA | 0.452
ATTCCGTC | 0.213
ACGATCCG | 0.302
AAGCCGGC | 0.399
AATTTCCC | 0.06
CCCTCCAC | -0.233
TTACCAAA | -0.0884
ATTTCCGA | 0.432
CCGCCCGC | 0.3
TGTCCAAA | -0.133
ACCTTGCC | -0.132
GGTGTTAC | 0.0592

Sequence | PBM E-score
AGCCCGGG | 0.36
AACGCGCG | 0.13
CTCCGTAA | 0.296
AACCCGAG | 0.317
ACTTGGTG | -0.25
CGGCGGTC | 0.244
AGCTCGAC | -0.227
CAAGAGAC | -0.289
GGTAGGAC | 0.0611
ACCGGCAA | 0.272
TACTCGGA | 0.312
ACGCCGCA | 0.18
AACCGGCA | 0.158
ATCGCCGC | 0.286
CGCCGAAA | 0.359
CTTCGGGC | 0.208
GCGGAAAC | 0.24
ATGCGGAA | 0.24
CGGATAAC | 0.359
GATTCTAC | -0.0077
ATTTTCGC | 0.0139
CCTCCGGA | 0.418
AGGCGGAG | 0.175
TTCGTAAA | -0.199
GTACCGGA | 0.393

Sequence | PBM E-score
ACAGATCA | -0.0146
CGCCGGAA | 0.357
AGCTCGGC | 0.354
CGGCGGTA | 0.428
TCCGAACA | 0.381
ACAGCGCG | 0.0018
CAACTCCG | 0.398
CCCCGGTA | 0.334
AATCTCCG | 0.476
GGACTTAA | 0.443
GCGATTCC | 0.211
CTAACCCC | 0.235
ACAGGTTC | -0.216
CCTCGGAA | 0.314
ACCGGGCT | 0.334
TGCTCAAA | -0.145
AACTGTCA | -0.212
TGTCCACA | -0.159
GTGCCGGA | 0.406
GCGGTGGA | 0.0678
AGGAAAGA | -0.275
GTAACGCA | 0.0607
AAGCGTAC | -0.292
GGGCACAA | -0.0367
CGGTGATA | 0.428

Sequence | PBM E-score
CATCGGGA | 0.223
CTACTAAC | -0.214
GGAAGCCA | -0.0815
TCTTTTCA | -0.162
CTACTACC | 0.068
CAAGTTCC | 0.124
CATTAACC | 0.0537
ACTAGTTC | -0.0373
CAAAGCAC | -0.138
CAAGTCCG | 0.39
CGCGCCGC | 0.228
TACCGAAA | 0.188
GACGGAGA | 0.318
AGTCGGTA | 0.0714
GGTCCGGA | 0.44
ACGGATTA | 0.142
ACCGGAAC | 0.403
ACGTCTAC | -0.179
CCTTCAAG | -0.253
CTGAGTCC | -0.0126
AAGCTAGC | -0.0783
CGTGCACC | -0.0161
AGGGTATA | 0.254
GCCTGCTA | -0.152
GGCGAAAC | 0.194

Sequence | PBM E-score
ACGGTAGG | -0.0364
AGACTGAG | -0.208
GACCGGGA | 0.329
CTGGACGA | -0.158
ACTTATCG | 0.415
CATCGAGG | -0.23
TCCGGAGA | 0.442
GCCCGGTA | 0.38
CTCGGTCC | 0.35
GATCCGGA | 0.395
TGGCCGAA | 0.261
CGCATCCA | -0.0122
ACGGAGAT | 0.445
GACGGTAC | 0.142
AGGTTCGA | -0.0833
GGCGATAA | 0.392
CTCCGAGC | 0.386
ACGCAACT | 0.064
ATAACGGA | 0.414
AGATCGGG | 0.153
CCGTCAAA | 0.114
ACGCAAAG | -0.0974
CCCGGAGG | 0.285
CGCGAGCA | -0.126
CCTCCGAC | 0.28

Sequence | PBM E-score
GGGCGGAA | 0.267
CCATAGGA | -0.258
AACGATAT | -0.0547
AACCGGAC | 0.369
TCGTACCA | -0.114
GGCGGAAA | 0.29
CGCTACTA | 0.163
AGCCGGTC | 0.0184
AATGTCCA | -0.104
CGTTTTAG | -0.114
CCGCCGGA | 0.402
GCTAGGGA | -0.228
ACAGCTAC | -0.11
AGATTACA | 0.0437
GTCCGTTA | 0.444
AGCCGGGC | 0.173
TAATTAGA | 0.0224
ATCCGAGC | 0.356
AATACCGG | 0.451
CCTCGGGC | 0.31
CCCGGGCA | 0.376
AGCCCTTG | -0.311
CGACCGGC | 0.232
ACGCAGAA | -0.0372
GTCGCCGA | 0.246

Sequence | PBM E-score
GCCGGAAC | 0.371
ATACCGCG | 0.21
CCCGCAAC | 0.277
CCAGACCA | -0.187
CCGATAAC | 0.447
CCGGTCCG | 0.42
GTTTCTAA | 0.105
AACTCCGG | 0.481
CCGATCGG | 0.402
ATCGCCCG | 0.372
ACCCGATG | 0.3
ACCGGAAT | 0.36
CCTGGTCC | 0.138
GCCGGTAC | 0.293
ATGGAAAC | -0.0981
AATCGGAC | 0.345
TATGGTCA | -0.303
CGCGATAA | 0.115
ATCGCCGA | 0.445
ACTCCCAT | -0.176
CGTCCGCA | 0.228
GCCTGCAC | -0.137
CGCGAGCG | 0.104
ATCCGGGA | 0.239
ACGAGAAA | -0.00338

Sequence | PBM E-score
AAGTCTGA | -0.412
TCCTGCCA | -0.12
GCCCCGGA | 0.391
CAGTCCAC | -0.272
AGCATATG | -0.278
GCCAACAC | 0.0365
AGACCTTA | -0.154
CTCCAATC | -0.121
GGGATCTA | 0.134
GATCGAAA | 0.121
AGGCTGTG | -0.019
GGTTAGCA | -0.0201
CGCCGCGA | 0.213
GCGAGAAA | 0.116
GGGAAACA | 0.112
GCCCGAGA | 0.391
ATAACCAA | -0.182
ATAAATCC | 0.325
CATGCAGC | -0.164
ATCTCCGG | 0.483
CCGCGGAC | 0.383
TGCTAGAA | -0.118
ACGGAGAG | 0.284
CCGGAGAG | 0.354
CGCGCCGA | 0.317

Sequence | PBM E-score
ACGCTCGC | -0.123
GCCTGGAC | -0.0392
CGGTTAAC | 0.203
GTTCGATA | 0.0968
CTCAGTTC | -0.241
AGTCAAAG | -0.13
ACCTTACT | 0.105
AGCCCCGA | 0.333
AATCCCCC | 0.133
AAGCCGAC | 0.298
GTCGGATA | 0.339
GTTCCATA | -0.0357
ACGATTTC | 0.0291
AACGGTAA | 0.186
CAGATTGA | -0.0798
ACCTCCGA | 0.391
CCCGAAGA | 0.284
ATTCTCCC | 0.0268
AACCGATA | 0.421
ATCGGGGG | 0.349
ACTTCGGA | 0.403
CCTTGGAG | -0.109
TACCGCAA | 0.08
CAAATCCG | 0.344
CATGGTGG | -0.137

Sequence | PBM E-score
ACGGACAC | 0.278
GCCGGAGA | 0.372
ACCGGTAA | 0.406
ATTCTGGC | -0.0263
GCCCGAAC | 0.298
TCGGAGAA | 0.405
ATCCTCTC | -0.186
ACGATAAG | 0.245
GGAGATAC | 0.438
CCGATAAG | 0.431
GGTCCGAC | 0.392
ATATCCGC | 0.387
AATACTTG | -0.112
ATATTTCC | 0.427
ACGATAGA | -0.099
CGCGGATC | 0.172
GACCCAAA | -0.00261
ATTTCCGG | 0.459
AGGGCTAA | -0.2
